SMILES strings stand for the structures. This is part of a sample that, as a whole, favours compounds with a hit. Of some 83,000 tested, about 20% had one in any assay.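 Treatment: one concentration, 48 hours, 96-well format. Scoring: percent growth, with anything below 10 considered active.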 Unmarked numbers belong to inactive results. The source made the active and inactive calls.

This experiment concerns SNB-75 CNS. Kind of experiment: NCI-60 one-dose screen, 48 h (100 = growth as untreated, 0 = no growth, -100 = all killed). The following applies: 10 µM unless noted. Here is the method: Growth inhibition of the SNB-75 human tumor cell line is measured as a screen for anti-cancer activity. Cells are grown in 96 well plates and exposed to the test compound for 48 hours. Compounds are tested at a single concentration, which is 10^-5 M for most compounds. The reported endpoint is percent growth (GI% or GIPRCNT), where numbers from 0 - 100% represent growth inhibition, and numbers from -100% - 0 represent cell death. For example, a value of 40 represents 60% growth inhibition. A value of 0 means no net growth occurred over the course of the experiment. A value of -40 indicates 40% of cells at the beginning of the experiment died by the end of the experiment. A value of -100 means all cells are dead at the end of the experiment.
NCI-60 Human Tumor Cell Lines Screen was performed using the standard one-dose NCI protocol, which is described in more detail at https://dtp.cancer.gov/discovery_development/nci-60/default.htm.
Compounds with GIPRCNT values below 10 were considered active. Activity score was based on GIPRCNT using the following formula: […]
Score is 0 for GIPRCNT values of 100 or above, 50 for GIPRCNT values of 0, and 100 for GIPRCNT values of -100.
`COc1cc(C=C2C(=O)NC(=S)NC2=O)cc(CN2CCCC2)c1O`: the growth is 95.4%.

Consider `O=[N+]([O-])c1c(O)c(Cl)cc(Cl)c1Cl`, for which the growth is 98.8%.

For the compound `Cn1c(=O)c2[nH]c(SC/C(=N/O)c3ccc(Br)cc3)nc2n(C)c1=O`, the growth is -27.2% (active).

Regarding `CCOC(=O)c1cn2ncnc(Oc3ccc(NC(=O)NC4CC4)c(Cl)c3)c2c1C`, the growth was 83.8%.

For the compound `O=c1oc2c(cc1-c1ccccc1)c(=O)[nH]c1ccccc12`, the growth was 92.7%.

Consider `O=C(Cc1ccc(/C=C/C(=O)c2ncc[nH]2)cc1)Nc1cc(F)c(F)c(F)c1`, for which the growth is 44.8%.

For the compound `Cc1nc2sc(C(=O)Nc3ccccn3)c(N)c2cc1C(C)O` (stereo not given), the growth was 89.3%.

As to `CN(C)/C(N)=N/N=C(\c1ccccc1)c1ccccn1`, the growth was 101%.

With `Cc1ccc2c(c1)nc(C)n2-c1ncnc2c1CC(C)c1cc(O)ccc1N2C` (stereo not given), the growth was 25.3%.

Consider `c1cc(OCCN2CCCCCC2)ccc1CNc1ccc2nc(CCC3CCCCC3)[nH]c2c1`, for which the growth was 74.2%.

Turning to `O=C1CCCCN1c1ccc(C2=NCCCN2)cc1`, the growth is 55%.

Regarding `O=C(/C=C/c1ccccc1)N(C1CCCCC1)C1CCCCC1`, the growth is 81.4%.

Regarding `CS(=O)(=O)Nc1cc(-c2ccc3ncnc(Nc4ccc5c(cnn5Cc5ccccc5F)c4)c3c2)cnc1Cl`, the growth was -15.7% (active).

`CC(C)(C)c1ccc(C(=O)N/N=C/c2ccc(O)cc2O)cc1`: the growth is 37.6%.

Consider `CCN(CC)CCOc1ccc2c(-c3ccccc3)c(-c3ccc(OC)cc3)c(=O)oc2c1`, for which the growth is 82.6%.

Turning to `c1cc(OCCN2CCCCC2)ccc1CNc1ccc2nc(CCC3CCCCC3)[nH]c2c1`, the growth was 68.1%.

As for `COCCn1cc(-c2csc(-c3c[nH]c4ccccc34)n2)c2cccnc21`, the growth was 20.5%.

Turning to `COc1ccc(N/N=C/c2cn(-c3ccc(C(=O)O)cc3)nc2-c2cc3ccccc3oc2=O)cc1`, the growth was 82.1%.

Turning to `N#C/C(=C\c1ccc(-c2cccc(Cl)c2)o1)C(=O)Nc1ncc(Cc2ccc(Cl)cc2)s1`, the growth was -3.05% (active).

Turning to `COC1C(O)CC(OC2CC(OC3CC(O[C@@H]4C(=O)c5c(cc6cc(OC7CC(OC8CC(O)C(O)C(C)O8)C(O)C(C)O7)c(C)c(O)c6c5O)CC4[C@H](OC)[C@@H](O)C(C)=O)OC(C)C3O)OC(C)C2O)OC1C` (stereo not given in full), the growth is -17.6% (active).

In the case of `Cc1ccc(C(=O)c2ccc(CC(=O)N/N=C/c3cccc(O)c3O)n2C)cc1`, the growth is 25.4%.

On to `CCOC(=O)C(CCN(C)C)c1ccccc1` (stereo not given), for which the growth was 81.1%.

Turning to `COc1c2c(cc3c1C(=O)N[C@@H]1[C@@H](O)[C@@H](O)[C@H](O)C[C@@H]31)OCCO2`, the growth was 99.3%.

Take `COC(=O)[C@@]12CC=C(C)[C@]3(C[C@H](c4ccoc4)OC3=O)[C@H]1C=C[C@@H](O)[C@@]2(O)C(=O)OC`: the growth was 88.9%.

For the compound `S=c1ccnc[nH]1`, the growth is 120%.

Turning to `O=C(c1c[nH]c2ccccc12)c1n[nH]c(=S)n1-c1ccc([N+](=O)[O-])cc1`, the growth was 95.4%.

In the case of `CC1(/C=C/c2ccc(-c3ccccc3)cc2)CCn2cnc3ncnc(c32)N1O` (stereo not given), the growth is 36.3%.

`CCOC(=O)c1ccc[nH]1`: the growth is 84.2%.

Turning to `COc1ccc2cc(-c3nc4ccc(C)cn4c3NCc3ccco3)c(=O)[nH]c2c1`, the growth was 56%.

With `Cc1ccc(S(=O)(=O)OCC#CCOS(=O)(=O)c2ccc(C)cc2)cc1`, the growth was 5% (active).

Regarding `COc1ccccc1S(=O)(=O)Nc1ccc2c3c(cc(CCC(=O)NCCCCNc4cccc5c4C(=O)N(C4CCC(=O)NC4=O)C5=O)cc13)C(=O)N2C` (stereo not given), the growth was -26.1% (active).

As for `CS(=O)(=O)Nc1cc(-c2ccc3ncnc(Nc4ccc5c(cnn5Cc5ccncc5)c4)c3c2)cnc1Cl`, the growth was 8.94% (active).

With `COc1cc2ncnc(Nc3ccc(S(=O)(=O)Nc4nccs4)cc3)c2cc1OCCCN1CCCC1`, the growth is 93.8%.

Turning to `O=[N+]([O-])c1ccccc1Sc1ccccc1[N+](=O)[O-]`, the growth was 80.8%.

As to `COC(=O)c1nc(-c2ccccc2)oc1S(=O)(=O)N1CCCC(C)C1` (stereo not given), the growth was 105%.

On to `COc1ccc(/C=C(/C(=O)N2CCNCC2)c2cc(OC)c(OC)c(OC)c2)cc1O`, for which the growth is 28.1%.

As to `CCN(CC)C(=O)C1=C(C)NC(=O)NC1c1ccc2c(c1)OCO2` (stereo not given), the growth is 93.3%.

For the compound `CS(=O)/C(C#N)=C\C=C\c1cccc(Cl)c1` (stereo not given), the growth is 22.5%.

Turning to `CCCCC#Cc1c(I)n(C2OC(CO[Si](C)(C)C(C)(C)C)C3OC(C)(C)OC32)c(=O)n(C(=O)c2ccccc2)c1=O` (stereo not given), the growth was 93.3%.

On to `COc1ccc(C(=O)/C=C/c2ccccc2)cc1S(N)(=O)=O`, for which the growth is 87.2%.

The record behind these values is PubChem BioAssay (NCI).
